CHX counter: affects cycloheximide protein synthesis inhibition readout, counter-screen | cell reporter, cycloheximide protein synthesis inhibition counterscreen | AID 2314 | max response, % | hit rate 12% among 300,000; in the data active means max response mostly above about 13%, no sharp cut-off; inactive means mostly below about 14%; further: read at 38.3 µM for the half of the compounds with a filed dose
Pf growth 48h: inhibits P. falciparum growth in the first generation, 48 h; P. falciparum luciferase growth in erythrocytes, 48 h; Potency, µM (doses to about 28.7 µM), usual class: inhibitors; hit rate 5.9% among 310,000; AID 504832
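Growth was read as firefly luciferase luminescence after a 48 h, 37 C, 5% CO2 exposure of compounds to reporter-bearing P. falciparum cultures (0.1% parasitemia, 2% hematocrit final) in Albumax-supplemented RPMI 1640.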
Shiga toxin inh: inhibitors of Shiga toxin in Vero cells. hit rate 9.2% among 290,000. inhibition, % at 38.7 µM. Vero cells, Shiga toxin protein synthesis inhibition reporter; in the data active means inhibition mostly above about 28%, no sharp cut-off; inactive means mostly below about 43%
Pf growth 96h: P. falciparum growth inhibition at 96 hour, primary screen for plastid delayed-death inhibitors; Potency, µM (titrated, usually from 28.7 µM), hits mostly inhibitors; P. falciparum luciferase reporter growth, 96 h; hit rate 6.9% among 320,000; AID 504834
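Two-generation exposure (96 h) targets delayed-death phenotype. Reporter parasites carrying integrated firefly luciferase, in red cells at 2% hematocrit and 0.05% parasitemia final, kept at 37 C, 5% CO2; luminescence loss indicates inhibition.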
Giardia FBPA inh: inhibitors of Giardia lamblia fructose-1,6-bisphosphate aldolase | Potency, µM (titrated, usually from 59.6 µM), hits mostly inhibitors | hit rate 0.71% among 290,000 | purified Giardia FBPA | A8B2U2 | AID 2451; further: nearly all actives have a fitted effect of over 55% in size
Target sequence (A8B2U2 whole entry, looked up): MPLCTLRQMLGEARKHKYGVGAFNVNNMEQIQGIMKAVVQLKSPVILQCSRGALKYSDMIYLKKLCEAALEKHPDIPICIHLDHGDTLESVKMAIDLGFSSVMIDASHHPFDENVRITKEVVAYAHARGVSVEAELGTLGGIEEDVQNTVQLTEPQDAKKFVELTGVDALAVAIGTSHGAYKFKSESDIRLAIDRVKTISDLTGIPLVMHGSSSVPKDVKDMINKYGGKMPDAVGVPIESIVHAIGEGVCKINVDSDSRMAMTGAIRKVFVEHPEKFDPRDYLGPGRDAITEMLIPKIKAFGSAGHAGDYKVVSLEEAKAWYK
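40 nM FBPA preincubated 10 min at RT with compound (up to 57.5 uM final), then substrate plus GAPDH/TPI/NAD/arsenate coupling and diaphorase/resazurin added. Fluorescence read after 20 min at RT, 525/598 nm.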
NS1 inh: blocks influenza NS1 protein function. Potency, µM (doses to about 46.1 µM). hit rate 0.4% among 270,000. AID 2326; calls by dose curve; further: actives are rising curves; nearly all actives have a fitted effect of over 50% in size
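Read-out: OD600 growth recovery of NS1-expressing budding yeast. Cells grown overnight at 30C in -URA glucose medium, washed, resuspended and diluted 1:100 in 2% galactose assay medium, pH 6.0. Same strain lacking NS1 served as positive control.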
Large screens that a line does not name were inactive. Sampled rows, rich in hits. Any-hit rate of the full collection: about 21%. Unless noted, the call rests on the fitted dose curve; in most records, active means well fitted curve in the direction sought with a large enough effect; inconclusive means small, poorly fitted or top-dose-only effect, or another doubt; inactive means no such curve, though single readings can be large; an effect the other way counts as inactive or inconclusive.

COc1ccccc1NC(=O)COC(=O)c1ccc(N2CCCC2=O)cc1	none (no result: CHX counter, Shiga toxin inh, Giardia FBPA inh, NS1 inh)
COc1cccc(/C=N/N2CCOCC2)c1O	CHX counter 24, Shiga toxin inh active
COC(=O)c1cccc(C23CC4(C2)[C@H](CN(CC2CCCCC2)[C@@H]4c2ccccc2)C3c2ccccc2)c1 (stereo not given in full)	Pf growth 48h 10.4µM, Pf growth 96h 4.15µM
Cc1ccccc1-c1cncnc1N1CCNCC1	none (no result: CHX counter, Pf growth 48h, Shiga toxin inh, Pf growth 96h, NS1 inh)
COc1cccc(C=Nc2ccc3c(c2)OCCO3)c1O	CHX counter 75, Shiga toxin inh 107, Pf growth 96h inconclusive, Giardia FBPA inh inconclusive, NS1 inh inconclusive
O=c1[nH]c(C2CCN(S(=O)(=O)c3ccc(S(=O)(=O)NC4CC4)cc3)CC2)nc2c1nnn2Cc1cccc(F)c1	Pf growth 48h 9.3µM, Pf growth 96h inconclusive
COc1ccc(C(=O)OCC(=O)c2ccc[nH]2)cc1	none (no result: CHX counter, Shiga toxin inh, Giardia FBPA inh, NS1 inh)
CN=C1SC(C(=O)Nc2ccccc2Cl)CC(=O)N1c1ccc(OC(F)(F)Cl)cc1 (stereo not given)	Pf growth 48h 10µM (no result: NS1 inh)
Clc1ccc(C2[C@H]3CN(Cc4ccc(-c5ccccc5)cc4)[C@H](c4ccccc4)C34CC2(c2cccnc2)C4)cn1 (stereo not given in full)	Pf growth 48h 3.29µM, Pf growth 96h 2.33µM
CCNS(=O)(=O)c1ccc(NC(=O)c2cccnc2)cc1	none (no result: Pf growth 96h)
Cc1ccc(C(=O)Nc2cccc(C(F)(F)F)c2)cc1Nc1ncnc2nc[nH]c12	Pf growth 48h 13µM, Pf growth 96h 13µM
O=C(N/N=C\c1ccc(Cl)cc1)C1=NOC2COC3(CCN(c4ccc([N+](=O)[O-])cc4)CC3)OCC12 (stereo not given)	none
Cc1nc(N2CCOCC2)c(C#N)c2c1COC(C)(C)C2	none
CC(C)n1ncc2c(C(=O)Nc3cccc(S(=O)(=O)N(C)C)c3)cc(C3CC3)nc21	Pf growth 48h 11.7µM, Pf growth 96h inconclusive (no result: CHX counter, Shiga toxin inh, Giardia FBPA inh, NS1 inh)
COCCn1c(N)c(N(Cc2ccccc2)C(=O)c2cc3ccccc3o2)c(=O)[nH]c1=O	none (no result: NS1 inh)
COc1cc(C(=O)OCC(=O)N2CCN(C(C)=O)CC2)ccc1OCC(C)C	none (no result: CHX counter, Shiga toxin inh, Giardia FBPA inh, NS1 inh)
CCOc1ccc(-c2c(C(=O)N/N=C/c3ccc(Cl)cc3)nnn2-c2nonc2N)cc1	Pf growth 48h 9.3µM, Pf growth 96h inconclusive (no result: Giardia FBPA inh)
COc1ccccc1Oc1ccc2c(c1)C(=O)N(c1cccc3ncccc13)C2=O	CHX counter 41.4, Shiga toxin inh 65.8
COC(=O)c1ccc(C(=O)NC2CCCc3c2cnn3-c2ccccc2F)nc1 (stereo not given)	Pf growth 96h inconclusive
CCc1c(C(=O)Nc2ccncc2)csc1C	Pf growth 48h 8.3µM, Pf growth 96h inconclusive
Cc1ccc(C(=O)COC(=O)C2CCC2)cc1	CHX counter 36, Shiga toxin inh 48
C[C@H]1Cc2c(-c3ccccc3)nc3c(c2CO1)CN(C(=O)NCCc1c[nH]c2ccccc12)CC3	none (no result: CHX counter, Pf growth 48h, Shiga toxin inh, Pf growth 96h, NS1 inh)
O=C(Nc1ccc2c(c1)OCCO2)c1c(F)c(F)c(F)c(F)c1F	CHX counter 17
CC(=O)N1CCN(S(=O)(=O)c2cccc(C(=O)Nc3nc4c(s3)CCCC4)c2)CC1	Pf growth 96h inconclusive (no result: Pf growth 48h)
COc1cc(C(=O)NCCCOC(C)C)ccc1OC1CCN(C(C)=O)CC1	Pf growth 96h inconclusive
Cc1ccc(NS(=O)(=O)c2ccc3c(c2)oc(=O)n3C)cc1	Pf growth 96h 2.6µM
Cc1cccc(COc2ccc(/C=N/NC(=O)c3nnn(-c4nonc4N)c3C)cc2)c1	none (no result: Giardia FBPA inh)
COc1ccc(N=Cc2cccc(C)c2O)cc1Cl	none
Cc1nccn1CC(=O)N/N=C/c1cccs1	none
CN(C)C(=O)CCC(=O)N1CCCC(N2CCN(c3cccc(C(F)(F)F)c3)CC2)C1 (stereo not given)	none
C=CCOc1cccc(C(=O)Nc2ncn[nH]2)c1	none
O=C(Nc1ccc(S(=O)(=O)Nc2ncccn2)cc1)c1cccnc1	CHX counter 59, Shiga toxin inh 114
O=C(C[n+]1ccccc1)NNc1ccccc1	Pf growth 96h inconclusive (no result: CHX counter, Shiga toxin inh, Giardia FBPA inh, NS1 inh)
COc1ccc(S(=O)(=O)N(C)c2ccc(C(=O)Nc3cccnc3)cc2)cc1	Pf growth 48h inconclusive, Pf growth 96h inconclusive
COc1ccccc1/C=N/NC(=O)CSc1ccc2ccccc2n1	CHX counter 25, Shiga toxin inh 70, Giardia FBPA inh inconclusive
CCN1C(=O)c2ccc(C(=O)NCc3ccco3)cc2C1=O	Pf growth 96h inconclusive
O=C(Nc1ccc(N2CCN(C(=O)c3cccs3)CC2)c(Cl)c1)c1ccco1	Pf growth 96h inconclusive (no result: Pf growth 48h)
CC(C)NC(=O)[C@@H]1C[C@H]1[C@@H](NC(=O)OCc1ccccc1)c1ccccc1	none (no result: CHX counter, Pf growth 48h, Shiga toxin inh, Pf growth 96h, NS1 inh)
CC1Cc2cc(/C(O)=C3\C(=O)C(=O)N(CCN(C)C)C3c3ccccc3F)ccc2O1 (stereo not given)	CHX counter 17.5, Shiga toxin inh 77.1
Cc1ccccc1NC(=O)c1nn(C)c2c1CS(=O)(=O)c1ccccc1-2	Pf growth 96h 13µM (no result: Giardia FBPA inh)
COc1cccc(/C=C2\SC(=O)N(CC(=O)NCCCn3ccnc3)C2=O)c1	Shiga toxin inh 29
COc1cccc(NC(=O)CNC(=O)Cn2cnc3sc(C)c(C)c3c2=O)c1	none
CCC(C)NC(=O)C1CCC(CNS(=O)(=O)c2ccccc2)CC1 (stereo not given)	none
S=C(c1ccc(-c2ccc(Cl)cc2Cl)o1)N1CCCCC1	CHX counter 42, Shiga toxin inh 78
CCN(CC(=O)NCc1ccc(Cl)cc1)C(=O)c1ccc(S(=O)(=O)NCc2ccco2)cc1	CHX counter 59.0, Shiga toxin inh 66.8 (no result: Giardia FBPA inh)
CC1Oc2ccccc2C=C1/C=N/NC(=O)c1ccccc1 (stereo not given)	Pf growth 48h 2.9µM, Pf growth 96h inconclusive
O=C([C@@H]1CCCN1C(=O)c1cccs1)N1CCN(S(=O)(=O)c2cccc(F)c2)CC1	none (no result: CHX counter, Shiga toxin inh, Giardia FBPA inh, NS1 inh)
CCOc1cccc(C2/C(=C(\O)c3ccc4c(c3)OCCO4)C(=O)C(=O)N2Cc2ccncc2)c1 (stereo not given)	Pf growth 96h inconclusive
COc1ccccc1Nc1nc(-c2cccnc2)cs1	CHX counter 34, Shiga toxin inh 36
CC(/C=C/C(=O)c1ccc(C)cc1)=C\c1ccccc1	CHX counter 18
CCC(CC)c1nnc(NC(=O)Cc2ccccc2[N+](=O)[O-])s1	Pf growth 48h inconclusive
CC1CCCCN1C(=O)CSc1nnc(-c2ccccc2O)o1 (stereo not given)	CHX counter 21, Shiga toxin inh 56
O=C(Nc1ccc2c(c1)OCCO2)c1cc(F)c(F)cc1Cl	CHX counter 37, Shiga toxin inh 72
CCOc1ccc(NC(=O)Cc2c(O)c3ccccc3[nH]c2=O)cc1	Pf growth 48h 2.9µM
CCCCn1c(N)c(N(CC)C(=O)CSc2nnnn2-c2cc(C)ccc2C)c(=O)[nH]c1=O	Pf growth 48h inconclusive, Pf growth 96h inconclusive
C=CCNC(=O)c1c(Br)cnn1-c1ccc(C)cc1	CHX counter 45, Shiga toxin inh 59
Cc1cc(C)nc(NS(=O)(=O)c2ccc(NC(=O)Cn3c(=O)oc4ccccc43)cc2)n1	Pf growth 96h 6.6µM (no result: Pf growth 48h)
CC(C)(C)c1ccc(-n2ncc3c2CCCC3NC(=O)c2cnccn2)cc1 (stereo not given)	CHX counter 30, Pf growth 48h inconclusive, Shiga toxin inh 73, Pf growth 96h inconclusive

Screens: PubChem, National Center for Advancing Translational Sciences (NCATS)
